# The full list was thinned out, with hits kept by preference.
# PD-1 reversal = reversal of PD-1 mediated T-cell inhibition | primary human CD4 T cells, PD-L1 beads, CellTiter-Glo 96 h | activation, % (no concentration beside the values) | 29,000 tested, under 10 active; call rule not given here;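 also: 0% = median vehicle wells and 100% = positive control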
# ROS inducer = inducers of reactive oxygen species in cancer cells; 46,000 compounds, 2% hits; U2OS ROS induction, H2DCF-DA fluorescence; ROS induction (% of piperlongumine), % at 10 µM; in the data active = ROS induction above about 79%, passing the limit was not always enough; inconclusive = no clear call, values can overlap the other calls;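 also: 0% = DMSO vehicle median and 100% = reference compound median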
# NOMO-1 viab = STK33 inhibitor candidate reducing NOMO-1 cell viability. NOMO-1 AML viability, CellTiter-Glo luminescence, 72 h. inhibition, % (no concentration beside the values). 37,000 compounds, 7.5% hits; in the data active = inhibition above about 80%; inconclusive = no clear call, values can overlap the other calls
# The depositor's hits bear a star; ? = inconclusive; · = no result shown.
SMILES,PD-1 reversal,ROS inducer,NOMO-1 viab
C=C1C(=O)O[C@H]2C1[C@H](OC(=O)/C(C)=C/CO)C/C(C)=C\CC[C@@]1(C)OC21 (some centres undefined),-28,72,122*
COc1ccc(CC(=O)Nc2ccc(S(N)(=O)=O)cc2)cc1OC,·,·,11
FC(F)(F)c1ccc(NC(=S)N2CCn3cccc3C2c2cccs2)cc1 (centres undefined),·,0,·
C[C@H](CO)N1C[C@H](C)[C@H](CN(C)CC2CCCCC2)Oc2ccc(NC(=O)Nc3ccc(F)cc3)cc2CC1=O,·,-2,95*
C=C1C(=O)OC2CC(C)C3(/C=C/C(C)=O)OC3CC12 (centres undefined),-9,49,118*
C[C@@H]1CN([C@@H](C)CO)C(=O)c2cccc(NC(=O)c3ccc(-c4nccs4)cc3)c2O[C@@H]1CN(C)Cc1ccc(C(F)(F)F)cc1,-6,67,88*
OC(CNCc1ccccc1)Cn1c2ccccc2c2ccccc21 (centres undefined),·,·,111*
Cc1ccc(S(=O)(=O)Nc2cccc3c2O[C@@H](CN(C)Cc2ccc(C(=O)Nc4ccccc4N)cc2)[C@H](C)CN([C@H](C)CO)C3=O)cc1,-1,6,72
CCc1ccc(NC(=O)C(CC)Sc2nc3nccnc3c(=O)n2CCc2ccccc2)cc1 (centres undefined),·,7,·
Cc1cc(C)c(NC(=O)CSc2nc(-c3ccccc3)c(-c3ccccc3)[nH]2)c(C)c1,-6,-5,101*
Cc1ccccc1NC(=O)CSc1nc2cc3ccccc3cc2[nH]1,·,·,115*
C[C@H]1CN([C@@H](C)CO)C(=O)c2cc(NC(=O)CCCCCC(=O)Nc3ccccc3N)ccc2O[C@@H]1CN(C)C(=O)Nc1ccc(F)cc1,0,108*,-20
C[C@H](CO)N1C[C@H](C)[C@@H](CN(C)Cc2ccc(C(F)(F)F)cc2)Oc2c(NC(=O)c3ccc(-c4nccs4)cc3)cccc2C1=O,-6,56,115*
C[C@@H]1CN([C@H](C)CO)C(=O)c2cccc(NC(=O)Nc3ccc(F)cc3)c2O[C@@H]1CN(C)C(=O)Nc1cccc2ccccc12,1,6,56
Cn1cccc1Cc1nnc(SCC(=O)N2CCCCC2)n1CCc1ccccc1,·,-8,·
C=CCSc1nnc2c(n1)OC(c1ccc(-c3ccc(F)cc3)o1)N(C(C)=O)c1ccccc1-2 (centres undefined),0,118*,35
COc1ccc(CN(C)C[C@@H]2Oc3c(NC(=O)c4ccc(-c5nccs5)cc4)cccc3C(=O)N([C@@H](C)CO)C[C@H]2C)cc1,·,43,72
C[C@@H]1CN([C@@H](C)CO)C(=O)c2cccc(NS(=O)(=O)c3ccc(Cl)cc3)c2O[C@@H]1CN(C)Cc1ccc(Oc2ccccc2)cc1,-2,71,88*
COC(=O)Nc1nc2ccc(-c3n[nH]c(=O)c4ccccc34)cc2[nH]1,0,2,108*
C[C@@H]1CN([C@H](C)CO)C(=O)c2cccc(NC(=O)Nc3ccc(C(F)(F)F)cc3)c2O[C@@H]1CN(C)Cc1ccncc1,-1,-2,8
C[C@@H]1CN([C@H](C)CO)C(=O)Cc2cc(NC(=O)Nc3ccccc3)ccc2O[C@H]1CN(C)CC1CC1,3,-8,-14
COc1ccc(CC(=O)Nc2ccc3nc4n(c(=O)c3c2)CCCC4)cc1,·,-1,·
COc1cc(N)c(C#N)cc1OC,·,10,·
C[C@@H]1CCCCO[C@@H](CN(C)C(=O)Cc2ccccc2)[C@@H](C)CN([C@H](C)CO)C(=O)c2cc(NC(=O)NC3CCCCC3)ccc2O1,0,143*,23
C[C@H](CO)N1C[C@H](C)[C@@H](CN(C)Cc2ccc(-c3ccccc3)cc2)Oc2c(NS(=O)(=O)c3ccc(F)cc3)cccc2C1=O,·,63,28
SMILES,PD-1 reversal,ROS inducer,NOMO-1 viab
O=C(CN1C(=O)CC(c2ccccc2)S(=O)(=O)c2ccccc21)Nc1ccccc1C(F)(F)F (centres undefined),·,-2,·
C[C@@H]1CN([C@H](C)CO)C(=O)c2cc(NS(=O)(=O)c3ccc(Cl)cc3)ccc2O[C@H]1CN(C)Cc1ccccc1,0,6,10
Cc1ccc2c(c1)N(C(=O)NCc1ccccc1)CC(C)O2 (centres undefined),·,-5,·
C[C@@H]1CN([C@@H](C)CO)C(=O)c2cccc(NC(=O)CCCCCC(=O)Nc3ccccc3N)c2O[C@H]1CN(C)CC1CCCCC1,-1,82*,138*
C[C@H](CO)N1C[C@H](C)[C@H](CN(C)Cc2ccc3c(c2)OCO3)Oc2ccc(NC(=O)Cc3cn(C)c4ccccc34)cc2C1=O,-2,8,92*
COc1ccc(NC(=O)Nc2ccc3c(c2)CC(=O)N([C@H](C)CO)C[C@H](C)[C@H](CN(C)CC2CCCCC2)O3)cc1,·,-2,61
C[C@@H]1CN([C@@H](C)CO)C(=O)c2cccc(NS(=O)(=O)c3ccc(Cl)cc3)c2O[C@H]1CN(C)S(=O)(=O)c1cccs1,·,-9,0
CCc1nnc(SCC(=O)NCc2ccc(C)cc2)c2cc3sccc3n12,·,-4,·
C[C@H](CO)N1C[C@H](C)[C@H](CN(C)C(=O)Nc2ccc(F)cc2)Oc2ncc(/C=C/c3ccccc3)cc2C1=O,·,90*,·
O=C1C(C=NC(CO)(CO)CO)=C(O)c2ccccc21,1,-9,33
O=C(CN1C(=O)C2C3C=CC(C4CC34)C2C1=O)Nc1ccc(Oc2ccc(Br)cc2)cc1 (centres undefined),-2,9,86*
C[C@@H]1CN([C@H](C)CO)C(=O)Cc2cc(NC(=O)Nc3ccc(C(F)(F)F)cc3)ccc2O[C@H]1CN(C)Cc1ccc(C(=O)O)cc1,1,-4,13
Cc1ccc(S(=O)(=O)Nc2ccc3c(c2)C(=O)N([C@H](C)CO)C[C@H](C)[C@@H](CN(C)Cc2ccc(C(F)(F)F)cc2)O3)cc1,·,56,69
C[C@H]1CN([C@@H](C)CO)C(=O)Cc2cc(NC(=O)Nc3ccc4c(c3)OCO4)ccc2O[C@@H]1CN(C)CC1CCCCC1,2,20,92*
C[C@@H]1CN([C@H](C)CO)C(=O)Cc2cc(NC(=O)c3ccncc3)ccc2O[C@H]1CN(C)Cc1ccc(C(=O)Nc2ccccc2N)cc1,0,16,29
C[C@@H]1CCCCO[C@@H](CN(C)C)[C@@H](C)CN([C@H](C)CO)C(=O)c2cc(NC(=O)Nc3ccc(F)cc3)ccc2O1,1,5,9
O=C(COc1ccc([N+](=O)[O-])cc1)Nc1cc(Cl)ccc1O,-2,6,54
COc1ccc(OCC(=O)Nc2ccc(-c3nc4cc(C)ccc4o3)cc2)cc1,1,9,24
Cc1noc(C)c1NC(=O)Nc1ccc2c(c1)CC(=O)N([C@H](C)CO)C[C@@H](C)[C@@H](CN(C)Cc1ccc(Oc3ccccc3)cc1)O2,-1,34,32
Cn1c(SCCC(=O)O)nnc1-c1ccncc1,1,66,6
O=C(Nc1ccc(-n2nncc2-c2ccccc2)cc1)c1c(F)cccc1F,·,7,·
Cc1ccc(-c2nc3ccccc3s2)cc1NC(=O)COc1cccc(C)c1C,2,4,89*
Cc1nnc(Sc2nc(Nc3ccccc3)nc(Nc3ccccc3)n2)s1,·,31,·
Cc1cc(C(=O)Nc2ccc(OCC(=O)O)cc2)ccc1[N+](=O)[O-],·,·,-15
